Compound activity as filed in PubChem BioAssay.
Marburg entry inh = qHTS for inhibitors of binding or entry into cells for Marburg Virus. Marburg virus pseudotyped entry inhibition, cell reporter. Potency, µM (highest dose often 37.8 µM), hits mostly inhibitors. 300,000 tested, 1.8% active. AID 540276, 2011; calls by dose curve; tested in HEK293 cells
Shiga toxin inh = A qHTS for Small Molecule Inhibitors of Shiga Toxin | Vero cells, Shiga toxin protein synthesis inhibition reporter | inhibition, % at 38.7 µM | 290,000 tested, 9.2% active; in the data active = inhibition mostly above about 28%, no sharp cut-off; inactive = mostly below about 43%
Cycloheximide cs = Cycloheximide Counterscreen for Small Molecule Inhibitors of Shiga Toxin. cell reporter, cycloheximide protein synthesis inhibition counterscreen. max response, %. 300,000 tested, 12% active. AID 2314, 2010; in the data active = max response mostly above about 13%, no sharp cut-off; inactive = mostly below about 14%; note: read at 38.3 µM for the half of the compounds with a filed dose
LASV entry inh = qHTS for Inhibitors of binding or entry into cells for Lassa Virus; Lassa virus pseudotype entry inhibition, cell reporter; 300,000 tested, 1.2% active; Potency, µM (doses to about 37.9 µM), most hits filed as inhibitors; calls by dose curve; tested in HEK293 cells; note: nearly all actives have a fitted effect of over 50% in size
Of the large screens only hits and unclear results are named; the others gave an inactive call. In the library only some 12% were active in any assay of this set; here they are far more common.

C/C(=N\NC(=O)c1ccccc1O)c1ccc(Br)s1	Marburg entry inh inconclusive, Shiga toxin inh 54, Cycloheximide cs 64, LASV entry inh inconclusive
CCCCCC(=O)NNC(=O)c1c(O)c2ccccc2n(CC)c1=O	Shiga toxin inh 59, Cycloheximide cs 19, LASV entry inh inconclusive
COc1ccc(Cl)cc1NC(=O)CCCC(=O)c1ccccc1	none
COc1ccccc1C(c1c(N)n(C)c(=O)n(C)c1=O)C(C)[N+](=O)[O-] (centres undefined)	Shiga toxin inh 93.7, Cycloheximide cs 43.8
COc1ccc(CCNC(=O)c2[nH]c(C)c(C(C)=O)c2C)cc1	Marburg entry inh inconclusive
C=C(C)Cn1c(SCC(=O)N/N=C/c2cccc(O)c2)nc2ccccc2c1=O	LASV entry inh inconclusive
O=S(=O)(c1ccc2c(c1)OCCO2)N1CCN(S(=O)(=O)c2c(F)ccc(O)c2F)CC1	none (no result: Marburg entry inh, LASV entry inh)
O=C(c1ccc([N+](=O)[O-])cc1)n1nc(-c2ccccc2)nc1NCc1ccccc1	Marburg entry inh inconclusive, Shiga toxin inh 68.7, Cycloheximide cs 46.8
CN(c1ccc(O)cc1)c1nc(-c2cccs2)cs1	none
COc1ccc(CN(C)CC2CCCN(CCc3ccc(Cl)cc3)C2)cc1OC (centres undefined)	Marburg entry inh 2.2µM, LASV entry inh inconclusive
COC(=O)c1cc[n+](CC(=O)c2ccccc2)cc1	Cycloheximide cs 26
CCCOc1ccc(/C(O)=C2/C(=O)C(=O)N(c3ccccn3)C2c2ccc(OC)cc2)cc1C (centres undefined)	none
Cc1ccccc1C(=O)NCCOc1ccccc1Cl	Marburg entry inh inconclusive, Cycloheximide cs 36, LASV entry inh inconclusive (no result: Shiga toxin inh)
O=S(=O)(NC1CCCCCCC1)c1ccccc1	none
COc1cc(SC)ccc1C(=O)Nc1cccc(C2OCCCO2)c1	Marburg entry inh inconclusive, Shiga toxin inh 70.7, Cycloheximide cs 31.6
CCOC(=O)c1cnc(SCC(C)C)nc1N	Shiga toxin inh active, Cycloheximide cs 52
O=C(NCc1ccc(Cl)cc1)C(=O)c1cn(CC(=O)N2CCOCC2)c2ccccc12	none (no result: Marburg entry inh, LASV entry inh)
c1cncc(CSc2nnc3ccc(-c4cccs4)nn23)c1	none (no result: Marburg entry inh, LASV entry inh)
CSC1=N/C(=C\c2ccccc2Cl)C(=O)N1N(C)C	none (no result: Marburg entry inh, LASV entry inh)
Cc1nnc(-c2cnn(C)c2N)n1Cc1cccc(Cl)c1	none
O=C(Nc1ccccc1)Nc1nc(-c2ccc(Cl)cc2)cs1	none
N#C/C(=C\c1ccc(N2CCOCC2)o1)C(=O)NCCc1ccccc1	Marburg entry inh inconclusive, LASV entry inh inconclusive
CSc1nsc(N/N=C/c2ccccc2)c1C#N	Shiga toxin inh 51.0, Cycloheximide cs 30.5
Cc1c(Cc2ccc3c(c2)OCO3)sc(NC(=O)c2ccc3ccccc3c2)c1C(N)=O	none
COc1ccc(OC)c(-c2csc(NC(=O)Cc3cccs3)n2)c1	LASV entry inh 0.316µM
N/C(=N\OC(=O)Cc1ccccc1[N+](=O)[O-])c1ccccn1	Marburg entry inh inconclusive, Shiga toxin inh 139.2, Cycloheximide cs 48.6
COc1ccccc1Oc1ccc(Oc2ccccc2OC)cc1	Marburg entry inh 10µM, Cycloheximide cs 41, LASV entry inh inconclusive
COc1cccc(/C=C/c2nc(C#N)c(NC3CCCCC3)o2)c1	none (no result: Shiga toxin inh, Cycloheximide cs)
Cc1cc(=O)[nH]c(SCC(=O)c2ccc(C(C)C)cc2)n1	Shiga toxin inh 32, Cycloheximide cs 34
O=C(Nc1nccs1)c1ccc(S(=O)(=O)c2ccccc2)cc1	none
O=C(N/N=C/c1ccc(OC(=O)c2ccc3c(c2)OCO3)cc1)c1cncc(Br)c1	none
Oc1ccc(-c2csc(NCc3ccco3)n2)cc1	Shiga toxin inh 157.8, Cycloheximide cs 43.6, LASV entry inh inconclusive
O=C(CSc1ncn[nH]1)Nc1ccc(OCc2ccccc2)cc1	Shiga toxin inh 145, Cycloheximide cs 34
O=C(CCS(=O)(=O)c1cccs1)N1CCCC1	Shiga toxin inh 63.0, Cycloheximide cs 17.8, LASV entry inh inconclusive
Cc1ccc(-n2ncc3c(NCCCN4CCOCC4)ncnc32)c(C)c1	none (no result: Marburg entry inh, LASV entry inh)
COc1cc(NC(=O)C2CC(c3c(F)cccc3Cl)=NO2)cc(OC)c1OC (centres undefined)	Marburg entry inh inconclusive
COC(=O)c1sc(NC(=S)NC(=O)c2cccc(Br)c2)nc1C	Shiga toxin inh 70, Cycloheximide cs 34 (no result: Marburg entry inh, LASV entry inh)
CCc1ccc(NC(=O)c2ccc3nc(N)sc3c2)cc1	Marburg entry inh inconclusive, Shiga toxin inh 68, Cycloheximide cs 62
N#C/C(=C\c1ccccc1O)C(=O)Nc1cccnc1	Marburg entry inh inconclusive, Shiga toxin inh 57, Cycloheximide cs 46
Cc1ccc(NC(=O)CN2CCc3ccccc3C2)cc1F	Marburg entry inh inconclusive
COc1ccc(CCc2nc(-c3ccc(-n4cccc4)cc3)no2)cc1	none (no result: Marburg entry inh, LASV entry inh)
CC(Sc1nncs1)C(=O)Nc1ccc2c(c1)OCO2 (centres undefined)	Cycloheximide cs 11
Cc1ccc(Nc2nc(C)cs2)cc1	Marburg entry inh inconclusive, Shiga toxin inh 125, Cycloheximide cs 54, LASV entry inh inconclusive
CCn1c(SCC(=O)N2c3ccccc3Sc3ccccc32)nc2c1c(=O)n(C)c(=O)n2C	Marburg entry inh inconclusive, LASV entry inh inconclusive
COc1cc(SC)ccc1C(=O)Nc1ccncc1	Cycloheximide cs 33.1 (no result: Marburg entry inh, LASV entry inh)
CCN1CCN(CCCOc2ccc(-c3ccccc3)cc2)CC1	Marburg entry inh inconclusive, Shiga toxin inh 70.4, Cycloheximide cs 37.2
Cc1ccc(OCC(=O)N2CCc3ccccc32)cc1	Marburg entry inh inconclusive, Shiga toxin inh 84, Cycloheximide cs 76, LASV entry inh inconclusive
COc1ccc(/C=N/NC(=O)c2ccncc2)cc1Cn1nc([N+](=O)[O-])c(Br)c1C	Marburg entry inh inconclusive
Fc1ccccc1NC(=S)NNc1ncc(C(F)(F)F)cc1Cl	Marburg entry inh 7.9µM, LASV entry inh inconclusive
CNC(=O)c1nn(-c2ccc(C)cc2)ccc1=O	none
COc1ccc(C(=O)/C=C/Nc2ccc(C)cn2)cc1OC	Shiga toxin inh 75.4, Cycloheximide cs 38.0, LASV entry inh inconclusive
COc1ccc(NC(=O)Nc2nnc(-c3ccccc3F)s2)cc1	Marburg entry inh inconclusive
CC[C@@H]1Cn2c(c3nc(-c4cc(Cl)cc(Cl)c4Cl)nc-3n(C)c2=O)N1	none (no result: Marburg entry inh, LASV entry inh)
CC1CN(Cc2ccc(Cl)cc2Cl)CC(C)O1 (centres undefined)	Shiga toxin inh 46
O=c1[nH]c(SCc2c(Cl)cccc2Cl)nc2ccccc12	none
Fc1cnc(N/N=C/c2ccc(-c3ccc(Br)cc3)o2)nc1N1CCOCC1	Shiga toxin inh 58, Cycloheximide cs 34
O=C1[C@@H]2[C@H](ON(c3ccccc3)[C@H]2c2ccncc2)C(=O)N1c1ccc(Br)cc1	none (no result: Shiga toxin inh, Cycloheximide cs, LASV entry inh)
CCOc1ccccc1C(=O)N(Cc1cccs1)c1ccc(Cl)cc1	none (no result: Shiga toxin inh, Cycloheximide cs)
O=S(=O)(NCCc1ccc(F)cc1)c1ccccc1Br	none (no result: Marburg entry inh, Shiga toxin inh, Cycloheximide cs)
O=C(CCC1CCCN(C(=O)c2ccc3c(c2)OCO3)C1)NCc1ccc(F)c(F)c1 (centres undefined)	Shiga toxin inh 41, Cycloheximide cs 15 (no result: Marburg entry inh, LASV entry inh)
CCOc1cc(/C=C2/NC(=O)N(Cc3ccccc3F)C2=O)ccc1O	Marburg entry inh 15.8µM
Cc1ccc(NC(=O)c2cnn(-c3ccccc3)c2C)cc1	Cycloheximide cs 32 (no result: Marburg entry inh, Shiga toxin inh, LASV entry inh)
